BAZ2B block – inhibitors of human BAZ2B bromodomain; Q9UIF8; AlphaScreen BAZ2B-H3K14Ac peptide displacement; Potency, µM (titrated, usually from 114 µM), most hits filed as inhibitors; 4.4% of 360,000 active; AID 504333; further: nearly all actives have a fitted effect of over 60% in size
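AlphaScreen displacement: compounds (up to 110uM) incubated 30 min at room temperature with a preformed 50 nM BAZ2B/50 nM biotinylated H3K14Ac peptide complex in PBS pH 7.4 with Tween-20. Donor and acceptor beads at 10 ug/mL final added, 20 min light-protected before reading.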
JMJD2A Tudor – inhibitors of human JMJD2A Tudor domain; O75164; AlphaScreen JMJD2A-Tudor / H3K4me3 peptide binding; Potency, µM (doses to about 114 µM), hits mostly inhibitors; 4.4% of 390,000 active; AID 504339; further: nearly all actives have a fitted effect of over 50% in size
Target sequence (O75164 whole entry, looked up, the tested form may be a part): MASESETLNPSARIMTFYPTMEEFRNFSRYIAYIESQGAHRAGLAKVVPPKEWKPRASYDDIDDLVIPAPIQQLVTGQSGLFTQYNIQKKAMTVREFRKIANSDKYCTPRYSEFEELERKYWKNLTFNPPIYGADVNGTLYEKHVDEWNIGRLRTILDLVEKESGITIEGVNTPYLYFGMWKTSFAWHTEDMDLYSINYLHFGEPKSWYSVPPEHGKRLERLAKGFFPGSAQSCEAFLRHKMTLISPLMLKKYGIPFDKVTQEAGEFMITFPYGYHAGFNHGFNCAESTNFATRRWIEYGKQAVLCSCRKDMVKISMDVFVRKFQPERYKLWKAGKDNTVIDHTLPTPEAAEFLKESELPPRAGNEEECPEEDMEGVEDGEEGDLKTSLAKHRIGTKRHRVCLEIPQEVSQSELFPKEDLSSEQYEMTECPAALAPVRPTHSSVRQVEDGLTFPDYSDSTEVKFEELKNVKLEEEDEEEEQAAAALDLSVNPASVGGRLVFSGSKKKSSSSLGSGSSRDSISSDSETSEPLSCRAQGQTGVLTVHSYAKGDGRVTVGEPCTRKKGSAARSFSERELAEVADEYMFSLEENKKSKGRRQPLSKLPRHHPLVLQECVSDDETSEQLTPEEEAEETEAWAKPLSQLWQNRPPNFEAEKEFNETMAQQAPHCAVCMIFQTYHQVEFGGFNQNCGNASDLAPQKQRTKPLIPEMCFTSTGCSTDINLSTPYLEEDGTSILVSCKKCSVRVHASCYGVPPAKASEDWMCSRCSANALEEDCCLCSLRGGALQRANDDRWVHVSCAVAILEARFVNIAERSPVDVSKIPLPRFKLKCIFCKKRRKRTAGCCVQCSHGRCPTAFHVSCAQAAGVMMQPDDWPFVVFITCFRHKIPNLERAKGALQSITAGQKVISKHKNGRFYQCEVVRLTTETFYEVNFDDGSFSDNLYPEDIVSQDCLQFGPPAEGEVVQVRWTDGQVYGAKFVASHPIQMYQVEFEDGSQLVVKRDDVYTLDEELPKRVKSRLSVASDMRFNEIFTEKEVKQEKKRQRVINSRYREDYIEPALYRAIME
HP1b binding inh – inhibitors of HP1-beta chromodomain binding to methylated histone tails; AID 540317; Potency, µM (series often up to 114 µM), hits mostly inhibitors; P83916; AlphaScreen HP1-beta / biotin-H3K9me3 peptide binding; 0.56% of 390,000 active; further: nearly all actives have a fitted effect of over 70% in size
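HP1-beta protein (50 nM final) preincubated 30 min at room temperature with biotinylated H3(1-18)K9me3 peptide (50 nM) in PBS pH 7.4, 0.01% Tween-20, then compound added for 30 min. AlphaScreen streptavidin donor/nickel chelate acceptor beads (10 ug/mL final), 30 min dark, luminescence read.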
Sfp inh – blocks B. subtilis Sfp PPTase activity | Biochemical Sfp PPTase activity, qHTS | Q9F4F7 | 3.5% of 310,000 active | Potency, µM, usual class: inhibitors;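 further: the enzyme is Sfp with the accession as filed and its product quenches rhodamine fluorescence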
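With Hepes-Na pH 7.6 buffer containing 10 mM MgCl2, Sfp (15 nM) modified BHQ-2-YbbR (12.5 uM) using rhodamine-CoA (5 uM). Two reads 30 minutes apart at 525/598 nm yielded each well's rate.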
G9a block – blocks human histone lysine methyltransferase G9a. G9a H3K9 monomethylation, AlphaScreen, 2 h. 8.8% of 350,000 active. Potency, µM (titrated, usually from 102 µM), most hits filed as inhibitors; further: nearly all actives have a fitted effect of over 75% in size
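G9a (20 nM) was preincubated 15 min with compound, then reacted 2 h at room temperature with 500 nM biotin-H3K9 peptide and 20 µM SAM. Monomethyl-H3K9 detected by AlphaScreen using anti-H3K9me1 antibody.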
Hits are given with their value; 0 = inactive; ? = inconclusive; - = not tested or not shown; [ ] = another dose, or the depositor's remark. Sampled rows, rich in hits. Any-hit rate of the full collection: about 12%. The call rests on the fitted dose curve; in most records, active means well fitted curve in the direction sought with a large enough effect; inconclusive means small, poorly fitted or top-dose-only effect, or another doubt; inactive means no such curve, though single readings can be large; an effect the other way counts as inactive or inconclusive.

SMILES | BAZ2B block | JMJD2A Tudor | HP1b binding inh | Sfp inh | G9a block
CC(=O)c1cnc(N(C)C)s1 | 0 | 0 | 0 | 0 | 0
NC(=S)NNc1cc(Cl)cc(Cl)c1 | 0 | 35µM | 0 | 14µM | ?
COc1ccccc1N(O)C1CC(=O)N(c2ccc(Br)cc2)C1=O (configuration not stated) | ? | 25.1µM | ? | 0 | ?
CCCC(=O)NC(=S)Nc1sc2c(c1C(N)=O)CCC2 | 0 | 0 | 0 | 40µM | 7.9µM
CCn1c(-c2ccccc2O)n[nH]c1=S | 0 | 3.98µM | 0 | ? | 14.1µM
COc1cccc2c1CCCC2CCCN1CCN(C2CCCCC2)CC1 (configuration not stated) | - | - | - | 0 | -
O=S(=O)(NC(=S)NC1CCCCC1)c1ccc(Br)cc1 | 0 | 0 | 0 | 0 | ?
CC(=O)C1=C(C)NC(SCC(=O)c2ccc(Cl)c(Cl)c2)=C(C#N)C1c1ccco1 (configuration not stated) | - | ? | 0 | 3.5µM | ?
COc1ccc(NC(=O)c2c(-c3ccc(C)cc3)nnc3ccccc23)cc1OC | 0 | 0 | 0 | - | 0
COC(=O)c1ccccc1N=C(SC)N(C)C | 0 | 0 | 0 | 0 | 15.8µM
COc1ccc(CN2CCCC(CO)(Cc3cccc(Cl)c3)C2)cc1OC (configuration not stated) | 0 | 0 | 0 | 0 | 0
COc1ccc(OC)c(CN2CCN(C(=O)c3cc4ccccc4cc3O)CC2)c1 | 0 | ? | 0 | 0 | ?
COc1cccc(/C=C2\SC(=S)N(CCC(=O)NC3C=CS(=O)(=O)C3)C2=O)c1 (configuration not stated) | ? | 0 | 0 | 0 | 0[12.7 µM]
c1ccc2c(c1)Sc1ccccc1N2CCN1CCCC1 | - | - | - | 0 | 0[12.7 µM]
CCCCn1c(N)c(N(CCOC)C(=O)CN(C)CC(=O)Nc2ccc(Cl)c(Cl)c2)c(=O)[nH]c1=O | - | 0 | 0 | - | -
CCCCN(C(=O)c1ccc2c(c1)OCCO2)c1c(N)n(CC(C)C)c(=O)[nH]c1=O | 0 | 0 | 0 | - | 45µM
COc1cccc(C2=NN(C(=O)c3ccco3)C(c3ccco3)C2)c1 (configuration not stated) | ? | 0 | 0 | 50µM | 45µM
Cc1ccc(-c2ccc(CCC(=O)O)n2-c2ccc(C(=O)O)cc2)cc1 | ? | 0 | 0 | 56.2µM | 31.6µM
Cc1c(NS(=O)(=O)c2ccc(C(C)(C)C)cc2)c(=O)n(-c2ccccc2)n1C | 0 | 0 | 0 | - | 0
CCOC(=O)c1c(-c2ccccc2)csc1NC(=O)c1cc(-c2ccc(C)c(F)c2)on1 | 0 | 0 | 0 | - | 0
Cc1cccc(Nc2nnc(SCC(=O)c3c(N)n(C4CC4)c(=O)[nH]c3=O)s2)c1 | 0 | 0 | 0 | - | 0[12.7 µM]
O=C(O)c1ccc(Cl)c(S(=O)(=O)N(Cc2ccccc2)c2ccc(Cl)cc2)c1 | 0 | 0 | 0 | 0 | 50µM
CCCCCn1c2c(c(=N)c3ccccc31)CCC2 | 0 | ? | 0 | ? | 50µM
CCOCCCn1c(=S)[nH]c2cc(C(=O)N3CCN(C)CC3)ccc2c1=O | ? | 22µM | 0 | 0 | ?
CCc1cccc(NC(=O)CCS(=O)(=O)c2cc3c(cc2C)NC(=O)CO3)c1 | 0 | 0 | 0 | 0 | -
SMILES | BAZ2B block | JMJD2A Tudor | HP1b binding inh | Sfp inh | G9a block
CCOc1ccccc1NC(=O)N(Cc1ccc(F)cc1)C1CCN(CC)CC1 | 0 | 0 | 0 | - | 0
CCOc1ccc(NC2SC(=O)N(Cc3ccccc3)C2=O)cc1 (configuration not stated) | ? | ? | 0 | - | 11µM
COc1ccc(C(=O)O)cc1Nc1nc2ccc(C)cc2n2cnnc12 | 0 | 0 | 0 | - | 0
CC(C)C(C)NC(=O)CSc1ccc(S(=O)(=O)N2CCOCC2)cn1 (configuration not stated) | 0 | 0 | 0 | - | 0[12.7 µM]
Cc1cc(C)cc(Oc2nc3c(c(=O)n(C)c(=O)n3C)n2Cc2ccc(F)cc2)c1 | 0 | 0 | 0 | - | 0
Cc1ccc2oc3c(c(=O)c2c1)C(c1cccc(O)c1)N(CCCN1CCOCC1)C3=O (configuration not stated) | 0 | 0 | 0 | - | 0
COc1cc(CNc2ccccc2SC)cc(OC)c1OC | 0 | ? | 0 | ? | 11µM
Cc1ccc(S(=O)(=O)NCC2CCC(C(=O)NCc3ccc(F)cc3)CC2)cc1 (configuration not stated) | 0 | 0 | 0 | - | 0
COC(=O)c1c(C)[nH]c(-c2csc(N)n2)c1C | - | 0 | 0 | 45µM | ?
CCCCNc1c(-c2ccc(SC(C)CC)cc2)nc2cnccn12 (configuration not stated) | - | 56µM | 0 | - | -
COC(=O)c1ccc(C(/C=C/[C@@H](C)C(=O)NCc2ccccc2)NC(=O)OCc2ccccc2)cc1 (some centres not stated) | - | - | - | 0 | -
CCc1ccc(OCC(=O)NCC(c2ccc(Cl)cc2)N2CCOCC2)cc1 (configuration not stated) | 0 | 0 | 0 | - | 0
CN(C)C(=O)c1ccc(N=Nc2c(O)c3ccccc3[nH]c2=O)cc1 | - | 0 | 0 | - | -
CCOC(=O)c1sc(N2C(=O)C(O)=C(C(=O)c3ccco3)C2c2cccc([N+](=O)[O-])c2)nc1C (configuration not stated) | ? | ? | 0 | ? | 45µM
Oc1ccc(NCc2ccc(OCc3ccccc3Cl)cc2)cc1 | ? | 50µM | ? | - | 3.2µM
O=S1(=O)c2ccccc2N(Cc2cccc(C(F)(F)F)c2)c2ccccc21 | 0 | 0 | 0 | - | 0
CC(=O)Nc1ccc(S(=O)(=O)Nc2nc3ccc([N+](=O)[O-])cc3s2)cc1 | 0 | 0[11.4 µM] | 0 | 0 | 44.7µM
COc1ccccc1C(=O)O/N=C(\N)c1ccccn1 | 0 | 0 | 0 | 0 | -
COc1cc(C#Cc2c(-c3cncn3C)n(C)c3ccc(-c4cnc(OC)nc4)cc23)cc(OC)c1 | 50µM | ? | 0 | - | 0[0.501 µM]
COc1cccc(NC(=O)CSc2nc(=O)[nH]c3c2CCCC3)c1 | 0 | 0 | 0 | - | 0
Cn1c(=O)c(=O)n(C)c2cc(S(=O)(=O)N3CCCC3C(=O)Nc3cccc(F)c3)ccc21 (configuration not stated) | 0 | 0 | 0 | - | 0
COc1ccccc1N1CCN(CC(O)COc2c(OC)cccc2OC)CC1 (configuration not stated) | 0 | 0 | 0 | 0 | 14µM
O=C(OCc1ccc(Br)cc1)c1cnc(Cl)c(Cl)c1 | 0 | 71µM | 0 | 0 | 0
CCOc1ccc(C(=O)CN2CCN(S(=O)(=O)c3ccc(Cl)cc3)CC2)cc1 | 0 | 0 | 0 | 0 | 35µM
CCN(CC)C(=O)c1ccc(/C=C/c2c[nH]c3ccccc23)[n+](C)c1 | 0 | ? | 0 | 0 | 3.16µM
Cc1ccc(C)n1NC(=O)c1ccccc1 | 0 | 0 | 0 | 0 | 0[12.7 µM]
CC(CN1CCN(C/C=C/c2ccccc2)CC1)c1ccccc1 (configuration not stated) | ? | 13µM | 0 | 0 | 0[0.501 µM]
CCOc1ccc(N=c2cc(-c3ccc(OC)cc3)oc3ccccc23)cc1 | 13µM | 16µM | 25µM | 0 | 25µM
